# In PubChem BioAssay (Tox21):
# “And” between values parts separate entries of the source, which are not always exact repeats. Equal values may be shown once. Results filed as inconclusive are left out. A call without a number means that no potency is given here. Where a structure was tested more than once in an assay, its records may differ in their call. The source made the active and inactive calls. Unless noted, calls come from the whole dose curve; as a rule, active = well fitted curve in the direction sought with a large enough effect in the repeat runs; inconclusive = weak or mixed curves; inactive = no such curve, though single readings can be large; an effect the other way counts as inactive or inconclusive.
# Key:
# [1] = qHTS assay to identify small molecule agonists of the estrogen receptor alpha (ER-alpha) signaling pathway in the presence of an antagonist - cell viability counter screen (AID 1259386);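 note: cells exposed to compounds for 22 h at 37 °C before the viability read; nearly all actives have a fitted effect of over 30% in size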; note: potency is the fitted concentration of half-maximal effect
# Summary of the method: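 Steps: 5-day stripped-FBS culture; seed and incubate 24hr; add ICI-182,780 (10.0nM final); pin 15-point compound titration; incubate 22hr at 37C; add CellTiter-Fluor at 21hr; read fluorescence.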
# [2] = target: Progesterone receptor (Homo sapiens) (UniProt P06401); assay: qHTS assay to identify small molecule agonists of the progesterone receptor (PR) signaling pathway (AID 1346784; calls by dose curve; note: nearly all actives have a fitted effect of over 30% in size; note: potency is the fitted concentration of half-maximal effect)
# Sequence of Progesterone receptor (Homo sapiens) (P06401 whole entry, looked up): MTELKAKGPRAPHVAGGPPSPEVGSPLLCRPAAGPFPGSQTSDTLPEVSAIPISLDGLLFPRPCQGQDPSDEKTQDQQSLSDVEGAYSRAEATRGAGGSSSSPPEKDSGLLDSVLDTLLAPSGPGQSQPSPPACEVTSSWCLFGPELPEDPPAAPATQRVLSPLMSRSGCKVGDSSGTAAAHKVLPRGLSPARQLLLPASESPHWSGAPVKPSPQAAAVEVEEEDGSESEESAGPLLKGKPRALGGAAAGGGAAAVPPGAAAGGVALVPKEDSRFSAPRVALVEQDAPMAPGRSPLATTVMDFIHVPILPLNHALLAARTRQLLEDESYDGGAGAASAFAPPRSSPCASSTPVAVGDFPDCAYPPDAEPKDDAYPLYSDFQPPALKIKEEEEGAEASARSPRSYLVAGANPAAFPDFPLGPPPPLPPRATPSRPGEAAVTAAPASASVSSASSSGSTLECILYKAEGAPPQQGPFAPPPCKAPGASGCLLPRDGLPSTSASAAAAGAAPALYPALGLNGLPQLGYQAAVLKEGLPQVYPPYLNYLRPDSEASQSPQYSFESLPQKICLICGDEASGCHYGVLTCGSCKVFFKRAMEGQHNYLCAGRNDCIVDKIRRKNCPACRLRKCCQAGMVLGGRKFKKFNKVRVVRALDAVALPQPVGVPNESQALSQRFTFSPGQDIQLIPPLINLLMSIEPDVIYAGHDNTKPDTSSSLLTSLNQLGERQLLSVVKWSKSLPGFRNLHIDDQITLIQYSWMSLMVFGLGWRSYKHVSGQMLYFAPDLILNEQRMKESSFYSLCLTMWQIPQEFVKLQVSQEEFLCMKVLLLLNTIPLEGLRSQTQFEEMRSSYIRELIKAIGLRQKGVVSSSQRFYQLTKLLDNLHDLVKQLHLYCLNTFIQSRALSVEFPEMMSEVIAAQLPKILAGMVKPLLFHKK
# Summary of the method: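 Agonist qHTS: compounds pinned onto 3,000 PR-UAS-bla HEK 293T cells per well in charcoal-stripped serum medium, 16hr at 37C, then beta-lactamase activity measured by LiveBLAzer FRET fluorescence after 2 hours at room temperature.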
# [3] = target: Progesterone receptor (Homo sapiens) (UniProt P06401); assay: qHTS assay to identify small molecule antagonists of the progesterone receptor (PR) signaling pathway (AID 1346795; active = well fitted inhibition curve with a large enough effect in the signal ratio in the repeat runs, not every such curve was filed as active; the % refers to the signal ratio; note: potency is the fitted concentration of half-maximal effect)
# Summary of the method: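 Antagonist mode with agonist R5020 at 1 nM final and 16 hr incubation at 37C. Reporter was beta-lactamase driven by UAS in HEK293T (PR-UAS-bla), 2% charcoal-stripped serum; signal from LiveBLAzer FRET substrate, 2 hr at room temperature.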
# [4] = qHTS assay to identify small molecule agonists of the progesterone receptor (PR) signaling pathway - cell viability counter screen (AID 1346799; calls by dose curve; note: nearly all actives have a fitted effect of over 45% in size; note: potency is the fitted concentration of half-maximal effect)
# Summary of the method: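 Cytotoxicity measured by CellTiter-Glo luminescence (30 min, RT) in the same wells as the PR beta-lactamase agonist read. Those HEK293T cells had 16 h compound treatment at 37 C in 2% charcoal-stripped FBS medium.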
# [5] = qHTS assay to identify small molecule antagonists of the TGF-beta/Smad signaling pathway - cell viability counter screen (AID 1346824); note: nearly all actives have a fitted effect of over 50% in size; note: potency is the fitted concentration of half-maximal effect
# Summary of the method: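 Cytotoxicity counter-screen run in the same wells as the beta-lactamase Smad reporter read: CellTiter-Glo luminescence after 30 min at room temperature. HEK 293T SBE-bla cells had 5 hr compound exposure at 37 C with TGF-beta1 (0.25 ng/mL stock).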
# [6] = qHTS assay to identify small molecule agonists of the TGF-beta/Smad signaling pathway - cell viability counter screen (AID 1346829); note: nearly all actives have a fitted effect of over 45% in size; note: potency is the fitted concentration of half-maximal effect
# Summary of the method: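 Tox21 qHTS format: SBE-bla HEK 293T cells treated with DMSO-dissolved compounds for 5 hr; CellTiter-Glo luminescence after 30 min at room temperature.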
# [7] = target: Thyrotropin-releasing hormone receptor (Homo sapiens) (UniProt P34981); assay: qHTS assay to identify small molecule antagonists of the thyrotropin-releasing hormone receptor (TRHR) signaling pathway (AID 1346877; active = well fitted inhibition curve with a large enough effect in the repeat runs, not every such curve was filed as active; note: series mostly up to about 51 µM)
# Sequence of Thyrotropin-releasing hormone receptor (Homo sapiens) (P34981 whole entry, looked up): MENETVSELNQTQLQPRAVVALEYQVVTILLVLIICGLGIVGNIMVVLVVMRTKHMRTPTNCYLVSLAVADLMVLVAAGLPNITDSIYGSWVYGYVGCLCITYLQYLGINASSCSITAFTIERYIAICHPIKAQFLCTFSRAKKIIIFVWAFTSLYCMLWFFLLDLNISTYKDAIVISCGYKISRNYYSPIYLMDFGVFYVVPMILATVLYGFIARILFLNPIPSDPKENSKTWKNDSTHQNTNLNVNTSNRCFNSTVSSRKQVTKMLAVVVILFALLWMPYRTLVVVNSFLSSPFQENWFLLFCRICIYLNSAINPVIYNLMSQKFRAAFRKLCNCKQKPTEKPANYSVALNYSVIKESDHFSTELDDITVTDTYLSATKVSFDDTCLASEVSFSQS
# Summary of the method: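 Human TRHR in HEK293 cells; inhibition of the intracellular calcium rise triggered by 1 nM TRH was followed by fluorescence over 3 min. Compounds were run at 15 concentrations, three replicates each.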
# [8] = target: Thyrotropin-releasing hormone receptor (Homo sapiens) (UniProt P34981); assay: qHTS assay to identify small molecule agonists of the thyrotropin-releasing hormone receptor (TRHR) signaling pathway (AID 1346891; calls by dose curve; note: series mostly up to about 58 µM)
# Summary of the method: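 Agonist-mode intracellular calcium readout: kinetic fluorescence over 3 min at 1 s intervals after compound addition to TRHR-HEK293 cells (18 h seeded, 2 h dye-loaded at 37 C). Fifteen concentrations, triplicates.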
# [9] = Human pregnane X receptor (PXR) small molecule agonists, qHTS cell viability counter screen (AID 1346977); note: nearly all actives have a fitted effect of over 50% in size; note: potency is the fitted concentration of half-maximal effect
# Summary of the method: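 Same-well viability read: CellTiter-Fluor added after 23 hr compound exposure, fluorescence measured 1 hr later. Cells were PXR-Luc HepG2 seeded at 2,000/well in 5% charcoal-stripped FBS medium, rested 5 hr before dosing at 37 C.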
# [10] = Caspase-3/7 induction in HepG2 cells by small molecules, qHTS assay (AID 1346978); note: nearly all actives have a fitted effect of over 15% in size; note: potency is the fitted concentration of half-maximal effect
# Summary of the method: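 Caspase-3/7 induction was measured by Caspase-Glo 3/7 luminescence (30 min, room temperature) after a 17 hr compound exposure of wild-type HepG2 cells seeded at 2,000 per well and pre-incubated 5 hr.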
# [11] = Caspase-3/7 induction in CHO-K1 cells by small molecules, qHTS cell viability counter screen (AID 1346979); note: nearly all actives have a fitted effect of over 35% in size; note: potency is the fitted concentration of half-maximal effect
# Summary of the method: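 Cytotoxicity counter screen: CellTiter-Fluor added to compound-treated wild-type CHO-K1 cells at 16 h (37C, 5% CO2), fluorescence measured 1 h later; same wells as caspase-3/7 measurement.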
# [12] = Caspase-3/7 induction in HepG2 cells by small molecules, qHTS cell viability counter screen (AID 1346981); note: nearly all actives have a fitted effect of over 30% in size; note: potency is the fitted concentration of half-maximal effect
# Summary of the method: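 The parent HepG2 line is plated at 2,000 cells per well and rested 5 hr before compound pinning from DMSO stocks. Following a 16-hr treatment at 37 C, a fluorogenic live-cell substrate (CellTiter-Fluor) reports viability after 1 hr.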
# [13] = qHTS assay to identify small molecule antagonists of the progesterone receptor (PR) signaling pathway - cell viability counter screen (AID 1346798); note: series mostly up to about 92 µM; nearly all actives have a fitted effect of over 50% in size
# Summary of the method: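 Cytotoxicity read as CellTiter-Glo luminescence (30 min, room temperature) in the same wells as the beta-lactamase readout. HEK293T PR-UAS-bla cells in charcoal-stripped 2% FBS received compound and R5020, then 16 h at 37C, 5% CO2.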
# [14] = target: Nuclear receptor subfamily 1 group I member 2 (Homo sapiens) (UniProt O75469); assay: Human pregnane X receptor (PXR) small molecule agonists, qHTS assay (AID 1346982); note: nearly all actives have a fitted effect of over 35% in size; note: potency is the fitted concentration of half-maximal effect
# Sequence of Nuclear receptor subfamily 1 group I member 2 (Homo sapiens) (O75469 whole entry, looked up): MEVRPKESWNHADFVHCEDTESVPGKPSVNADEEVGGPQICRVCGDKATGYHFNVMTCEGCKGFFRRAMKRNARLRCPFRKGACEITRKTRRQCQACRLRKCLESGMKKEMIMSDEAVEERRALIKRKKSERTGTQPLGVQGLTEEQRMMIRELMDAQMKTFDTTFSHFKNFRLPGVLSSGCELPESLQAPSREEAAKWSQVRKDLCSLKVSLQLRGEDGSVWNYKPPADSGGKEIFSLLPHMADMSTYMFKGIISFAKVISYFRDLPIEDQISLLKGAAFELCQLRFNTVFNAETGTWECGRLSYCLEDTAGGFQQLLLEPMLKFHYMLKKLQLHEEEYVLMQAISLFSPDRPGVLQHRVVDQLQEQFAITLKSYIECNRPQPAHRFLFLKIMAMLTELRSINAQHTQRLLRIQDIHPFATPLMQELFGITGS
# Summary of the method: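 After plating in 5% charcoal-stripped FBS and a 5 hr rest, PXR-Luc HepG2 cells received compounds in DMSO. Following 24 hr at 37 C, ONE-Glo was added and light output read.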
# [15] = target: Cytochrome P450 2D6 (Homo sapiens) (UniProt P10635); assay: Cytochrome P450 Family 2 Subfamily D Member 6 (CYP2D6) small molecule antagonists: luciferase reporter qHTS assay (AID 1671196); note: nearly all actives have a fitted effect of over 50% in size; note: potency is the fitted concentration of half-maximal effect
# Sequence of Cytochrome P450 2D6 (Homo sapiens) (P10635 whole entry, looked up): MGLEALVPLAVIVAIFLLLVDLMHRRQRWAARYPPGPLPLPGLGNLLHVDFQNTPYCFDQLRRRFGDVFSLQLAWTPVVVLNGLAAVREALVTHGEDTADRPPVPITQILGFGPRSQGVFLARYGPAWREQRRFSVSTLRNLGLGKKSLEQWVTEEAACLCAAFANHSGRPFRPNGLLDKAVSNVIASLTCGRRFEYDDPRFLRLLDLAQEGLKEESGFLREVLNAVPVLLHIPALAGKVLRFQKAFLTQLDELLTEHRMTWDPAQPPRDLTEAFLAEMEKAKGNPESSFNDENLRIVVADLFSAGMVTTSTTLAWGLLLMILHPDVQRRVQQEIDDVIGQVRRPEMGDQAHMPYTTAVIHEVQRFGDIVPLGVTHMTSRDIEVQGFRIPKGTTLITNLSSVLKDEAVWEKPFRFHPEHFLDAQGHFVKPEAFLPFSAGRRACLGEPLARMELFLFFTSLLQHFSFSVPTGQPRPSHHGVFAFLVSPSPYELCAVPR
# Summary of the method: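 Quantitative HTS of Tox21 chemicals against CYP2D6 using a luminescent proluciferin substrate. After NADPH addition, 1 h room-temperature reaction; luminescence recorded 20 min post detection reagent.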
# [16] = qHTS assay to identify small molecule agonists of the TGF-beta/Smad signaling pathway (AID 1346859; active = well fitted activation curve with a large enough effect in the signal ratio in the repeat runs, not every such curve was filed as active; the % refers to the signal ratio; note: series mostly up to about 77 µM)
# Summary of the method: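 Fluorescence (ex 405 nm; em 460 and 530 nm) was read 2 h after LiveBLAzer FRET substrate at RT. The preceding compound treatment of overnight-plated SBE-bla HEK293T cells lasted 5 h at 37 C.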
# [17] = Caspase-3/7 induction in CHO-K1 cells by small molecules, qHTS assay (AID 1346980); note: nearly all actives have a fitted effect of over 15% in size; note: potency is the fitted concentration of half-maximal effect
# Summary of the method: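 Luminescent Caspase-Glo 3/7 read (30min, room temperature) quantified apoptosis induction. Cells were wild-type CHO-K1, treated with compound for 17hr at 37 C and 5% CO2.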
# [18] = target: Nuclear receptor subfamily 1 group I member 2 (Homo sapiens) (UniProt O75469); assay: CYP3A4 induction through human pregnane X receptor (PXR) by small molecules, qHTS assay (AID 1346984); note: nearly all actives have a fitted effect of over 40% in size
# Summary of the method: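 Human PXR activation is tracked via CYP3A4 promoter-luciferase in DPX-2 (HepG2) cells. Compounds treat cells for 24hr at 37C, and luminescence is read after One-Glo.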
# [19] = target: Nuclear receptor subfamily 1 group I member 2 (Homo sapiens) (UniProt O75469); assay: Human pregnane X receptor (PXR) activation by small molecules, qHTS assay (AID 1346985); note: nearly all actives have a fitted effect of over 40% in size; note: potency is the fitted concentration of half-maximal effect
# Summary of the method: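 DPX-2 cells (HepG2 co-transfected with a PXR response element and a CYP3A4-promoter luciferase construct) were seeded at 2,000 per well, rested 5 hr at 37C, then exposed to DMSO-dissolved compounds for 24 hr. Activation was read as luciferase luminescence.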
# [20] = target: Nuclear receptor subfamily 1 group I member 2 (Rattus norvegicus) (UniProt Q9R1A7); assay: Rat pregnane X receptor (rPXR) activation by small molecules, qHTS assay (AID 1346983); conditions: rPXR luciferase reporter cells, One-Glo luminescence, 24 h; stronger effect = higher value; note: nearly all actives have a fitted effect of over 20% in size
# Sequence of Nuclear receptor subfamily 1 group I member 2 (Rattus norvegicus) (Q9R1A7 whole entry, looked up): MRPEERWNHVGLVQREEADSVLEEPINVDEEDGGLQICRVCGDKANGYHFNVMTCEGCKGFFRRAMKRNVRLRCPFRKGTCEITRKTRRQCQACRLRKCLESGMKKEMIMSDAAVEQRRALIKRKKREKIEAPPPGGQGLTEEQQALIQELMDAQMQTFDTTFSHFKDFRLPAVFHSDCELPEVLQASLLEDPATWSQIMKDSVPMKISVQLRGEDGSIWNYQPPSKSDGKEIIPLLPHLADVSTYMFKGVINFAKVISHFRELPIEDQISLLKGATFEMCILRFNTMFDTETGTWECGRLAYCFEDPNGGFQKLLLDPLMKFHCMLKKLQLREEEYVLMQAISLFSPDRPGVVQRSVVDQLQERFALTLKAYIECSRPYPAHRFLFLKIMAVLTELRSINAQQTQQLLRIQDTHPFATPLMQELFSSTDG
# Summary of the method: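 Luminescent readout (One-Glo luciferase, 30 min room temperature) followed 24 hr compound treatment at 37 C of rPXR cells plated 2,000 per well and preincubated 5hr; qHTS format with compounds delivered in DMSO.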
SMILES,Potency [1],Potency [2],Potency [3],Potency [4],Potency [5],Potency [6],Potency [7],Potency [8],Potency [9],Potency [10],Potency [11],Potency [12],Potency [13],Potency [14],Potency [15],outcome [16],Potency [17],Potency [18],Potency [19],max activation [20]
COc1ccc(CCN2CCC(Nc3nc4ccccc4n3Cc3ccc(F)cc3)CC2)cc1,39.4 µM (active) and inactive,inactive,18.8 µM (active),14 µM (active),39.8 µM (active),44.6 µM (active),inactive,inactive,3.94 µM (active) and 13.3 µM (active),7.86 µM (active),7.86 µM (active) and 23.7 µM (active),8.82 µM (active) and 29.8 µM (active),–,–,–,–,–,–,–,–
CCN(CC)c1ccc2c(C)cc(=O)oc2c1,inactive,30.9 µM (active) and 34.4 µM (active),–,inactive,inactive,inactive,inactive,inactive,inactive,inactive,–,–,inactive,54.9 µM (active) and 48.6 µM (active),inactive,–,–,–,–,–
CC1=C(C=O)C(C)(C)CC=C1,inactive,inactive,–,inactive,inactive,inactive,inactive,inactive,inactive,–,inactive,inactive,inactive,inactive,inactive,inactive,inactive,–,–,–
c1ccc2n[nH]nc2c1,inactive,inactive,–,inactive,inactive,inactive,–,–,inactive,inactive,inactive,inactive,inactive,inactive,inactive,–,inactive,–,–,–
NNCCc1ccccc1,inactive,inactive,–,inactive,inactive,inactive,inactive,inactive,inactive,inactive,inactive,inactive,inactive,27.4 µM (active) and 26.6 µM (active),2.25 µM (active) and 12.3 µM (active),–,inactive,inactive,12.6 µM (active),–
Oc1ccc(Cl)cc1Cc1cc(Cl)ccc1O,43.3 µM (active),inactive,–,69.8 µM (active),–,inactive,inactive,inactive,35.5 µM (active) and 30.6 µM (active) and 16.8 µM (active),–,44.1 µM (active) and 38.6 µM (active) and 29.8 µM (active),55.5 µM (active),inactive,22.1 µM (active) and 27.3 µM (active),–,inactive,inactive,–,inactive,-2.03% (inactive)
Cc1cccc([N+](=O)[O-])c1C(=O)O,inactive,inactive,inactive,inactive,inactive,inactive,–,–,inactive,inactive,inactive,inactive,–,inactive,63.4 µM (active),–,inactive,–,–,–
Cc1cccc(O)c1C,inactive,24.2 µM (active) and inactive,inactive,inactive,inactive,inactive,inactive,inactive,inactive,–,inactive,inactive,–,inactive,inactive,–,–,–,–,–
c1cc(C(c2ccc(OCC3CO3)cc2)C(c2ccc(OCC3CO3)cc2)c2ccc(OCC3CO3)cc2)ccc1OCC1CO1 (stereo unspecified),inactive,inactive,–,inactive,inactive,inactive,inactive,inactive,inactive,inactive,inactive,inactive,inactive,40 µM (active) and 7.69 µM (active),46.5 µM (active) and inactive,–,28.3 µM (active),–,–,–
O=c1n(CC2CO2)c(=O)n(CC2CO2)c(=O)n1CC1CO1 (stereo unspecified),inactive,inactive,–,–,inactive,inactive,inactive,inactive,50.1 µM (active) and 54.5 µM (active),68.2 µM (active),60.8 µM (active) and 48.6 µM (active),54.2 µM (active) and 48.6 µM (active),inactive,17.1 µM (active) and 13.7 µM (active),inactive,inactive,inactive,inactive,inactive,-2.73% (inactive)
CCC(C)(Oc1ccc(C2(c3ccc(OC(C)(CC)C(=O)O)cc3)CCCCC2)cc1)C(=O)O (stereo unspecified),inactive,inactive,inactive,inactive,inactive,inactive,–,–,inactive,inactive,inactive,inactive,–,inactive,inactive,–,inactive,inactive,inactive,-0.804% (inactive)
COC(=O)c1cccc(C(=O)OC)c1,inactive,inactive,–,inactive,inactive,inactive,inactive,inactive,inactive,inactive,inactive,inactive,inactive,inactive,inactive,inactive,inactive,–,–,–
O=Cc1ccc(Cl)cc1,inactive,inactive,–,inactive,inactive,inactive,inactive,inactive,inactive,inactive,inactive,inactive,inactive,inactive,–,inactive,–,–,–,–
CC1=CC(=O)c2ccccc2C1=O,38.6 µM (active) and inactive,inactive,–,inactive,49 µM (active),54.9 µM (active),inactive,inactive,43.3 µM (active),inactive,24.3 µM (active) and 21.1 µM (active),68.6 µM (active) and inactive,inactive,–,31.7 µM (active),inactive,inactive,–,–,–
Cc1ccc(S(=O)(=O)Oc2ccc(N=Nc3ccc(-c4ccc(N=Nc5c(O)ccc6cc(S(=O)(=O)O)cc(S(=O)(=O)O)c56)c(C)c4)cc3C)cc2)cc1,27.4 µM (active) and 11.2 µM (active),inactive,–,inactive,inactive,inactive,–,–,11.2 µM (active) and 8.92 µM (active),–,15.4 µM (active) and 10 µM (active),19.4 µM (active) and 15.9 µM (active),inactive,6.89 µM (active) and inactive,40.1 µM (active) and 26 µM (active),inactive,–,–,–,–
